Assay [1] in a line: qHTS Assay for Identification of Small Molecule Agonists for Hypoxia Response Element Signaling Pathway (AID 914; active = well fitted activation curve with a large enough effect in the signal ratio, with a control signal flat, not every such curve was filed as active; the % refers to the signal ratio). The note with it: ME-180 (cervical carcinoma) HRE-bla reporter, beta-lactamase ratio, CoCl2, 17 h; stronger effect = higher value. Put shortly:
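HRE-bla ME-180 assay for agonist-like enhancement of an EC50 CoCl2 stimulus: 17 h at 37 degrees Celsius, CCF4 for 2.5 h, ratiometric 460/530 nm signal converted to %Activity and fitted to AC50.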
In general terms: qHTS replaces the single test concentration by a dilution series.

For assay [2], the target named is Cytochrome P450 3A4 (Homo sapiens) (UniProt P08684). Briefly: qHTS Assay for Activators of Cytochrome P450 3A4 (AID 885). Also: nearly all actives have a fitted effect of over 65% in size. Put shortly: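 Quantitative HTS format: compounds preincubated with 20nM human CYP3A4 and Luciferin-PPXE substrate at KM, reaction started by NADPH regeneration, stopped after 60 min, luciferase luminescence read 20 min later.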
Assay [3] in a line: Confirmation and Secondary Assay for Modulators of Hemoglobin Beta Chain Splicing at IVS2 654 locus (AID 910).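 Also: HeLa cells stably carrying EGFP split by mutant beta-globin IVS2-654 intron.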 The method in brief: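 HeLa cells stably expressing EGFP interrupted by β-globin IVS2-654 intron, seeded overnight in Opti-MEM/2% FCS, then treated 2 days at 37 °C. Restored splicing read as total peak GFP intensity per well by laser scanning cytometry (488 nm excitation, 500–520 nm emission); 500 nM antisense PNA as control.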

A short description of assay [4]: Confirmation and Secondary Assay for Modulators of Hemoglobin Beta Chain Splicing at IVS2 705 locus (AID 930).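 Also: HeLa cells stably expressing the EGFP-705 splicing reporter; GFP fluorescence per well restored by corrected splicing of the IVS2-705 intron in EGFP; series mostly up to about 46 µM.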 The method in brief:
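HeLa IVS2-705 EGFP reporter cells, 500/well, compound 2 d at 37C; correct splicing yields fluorescent EGFP. Control: 500 nM antisense PNA. Read-out: total peak GFP intensity.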

The target in assay [5] is Cytochrome P450 3A4 (Homo sapiens) (UniProt P08684). Kind of assay: qHTS Assay for Inhibitors and Substrates of Cytochrome P450 3A4 (AID 884). Also: series mostly up to about 57 µM; nearly all actives have a fitted effect of over 50% in size. The method in brief:
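20 nM human CYP3A4 with 25 uM Luciferin-PPXE (at KM) in 200 mM KPO4, preincubated 10 min with compound; NADPH regeneration started a 60 min RT reaction. Luciferin detected by luminescence, normalized to 57 uM ketoconazole as full inhibition.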

Assay [6] concerns the target Cytochrome P450 2D6 (Homo sapiens) (UniProt P10635). Briefly: qHTS Assay for Inhibitors and Substrates of Cytochrome P450 2D6 (AID 891). Also: potency is read from the fitted curve at half-maximal effect; nearly all actives have a fitted effect of over 60% in size. The method in brief: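 Human CYP2D6 (5 nM) with 30 uM Luciferin-ME EGE (at Km) in 100 mM KPO4, compound preincubated 10 min, then NADPH regeneration system for 60 min at room temperature. Luciferin read by luminescence; normalized to 1.43 uM quinidine.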

Assay [7] deals with Cytochrome P450 2C19 (Homo sapiens) (UniProt P33261). Briefly: qHTS Assay for Inhibitors and Substrates of Cytochrome P450 2C19 (AID 899). Also: nearly all actives have a fitted effect of over 60% in size. Also: potency is read from the fitted curve at half-maximal effect. Put shortly: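 Luminescent read-out of luciferin formed from Luciferin-H EGE (10uM, equal to KM). Enzyme 5nM in 50mM KPO4; compound added, 10 min at 37C, then NADPH regenerating system for 60 min at 37C. Full inhibition defined by 57uM ketoconazole.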

SMILES strings stand for the structures. Values without a mark were called inactive. Records with an inconclusive call do not appear. Where a call stands in place of a potency, no number is given. Active and inactive are the calls of the source. Unless noted, calls follow the shape of the dose curve; as a rule, active = well fitted curve in the direction sought with a large enough effect; inconclusive = small, poorly fitted or top-dose-only effect, or another doubt; inactive = no such curve, though single readings can be large; an effect the other way counts as inactive or inconclusive.

Sequence of Cytochrome P450 3A4 (Homo sapiens) (P08684 whole entry, looked up): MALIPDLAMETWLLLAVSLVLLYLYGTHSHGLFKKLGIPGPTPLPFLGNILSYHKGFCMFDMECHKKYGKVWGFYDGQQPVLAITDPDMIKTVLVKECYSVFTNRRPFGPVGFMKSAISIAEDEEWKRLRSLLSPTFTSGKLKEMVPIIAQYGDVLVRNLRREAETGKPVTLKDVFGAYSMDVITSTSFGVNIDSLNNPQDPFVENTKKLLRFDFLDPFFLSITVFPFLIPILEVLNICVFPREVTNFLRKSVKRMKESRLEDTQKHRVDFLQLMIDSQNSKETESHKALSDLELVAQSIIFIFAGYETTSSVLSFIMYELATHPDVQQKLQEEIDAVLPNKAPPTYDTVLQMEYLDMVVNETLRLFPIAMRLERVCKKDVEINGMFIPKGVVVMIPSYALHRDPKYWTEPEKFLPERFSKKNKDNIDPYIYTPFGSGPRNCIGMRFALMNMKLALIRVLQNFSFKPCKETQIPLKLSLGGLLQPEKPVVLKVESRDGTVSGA
Sequence of Cytochrome P450 2C19 (Homo sapiens) (P33261 whole entry, looked up): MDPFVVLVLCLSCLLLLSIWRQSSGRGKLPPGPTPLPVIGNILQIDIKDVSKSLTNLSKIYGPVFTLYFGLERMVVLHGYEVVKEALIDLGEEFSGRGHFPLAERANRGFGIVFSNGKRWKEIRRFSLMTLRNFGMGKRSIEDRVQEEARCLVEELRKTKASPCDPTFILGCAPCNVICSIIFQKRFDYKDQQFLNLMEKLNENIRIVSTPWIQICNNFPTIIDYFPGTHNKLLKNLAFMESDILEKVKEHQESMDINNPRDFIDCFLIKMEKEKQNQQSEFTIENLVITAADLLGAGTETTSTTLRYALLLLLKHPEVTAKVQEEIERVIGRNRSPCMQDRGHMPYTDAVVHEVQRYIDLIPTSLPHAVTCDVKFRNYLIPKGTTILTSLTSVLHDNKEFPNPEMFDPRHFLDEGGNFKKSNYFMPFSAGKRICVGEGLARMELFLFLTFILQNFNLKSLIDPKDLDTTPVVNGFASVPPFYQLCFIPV
Sequence of Cytochrome P450 2D6 (Homo sapiens) (P10635 whole entry, looked up): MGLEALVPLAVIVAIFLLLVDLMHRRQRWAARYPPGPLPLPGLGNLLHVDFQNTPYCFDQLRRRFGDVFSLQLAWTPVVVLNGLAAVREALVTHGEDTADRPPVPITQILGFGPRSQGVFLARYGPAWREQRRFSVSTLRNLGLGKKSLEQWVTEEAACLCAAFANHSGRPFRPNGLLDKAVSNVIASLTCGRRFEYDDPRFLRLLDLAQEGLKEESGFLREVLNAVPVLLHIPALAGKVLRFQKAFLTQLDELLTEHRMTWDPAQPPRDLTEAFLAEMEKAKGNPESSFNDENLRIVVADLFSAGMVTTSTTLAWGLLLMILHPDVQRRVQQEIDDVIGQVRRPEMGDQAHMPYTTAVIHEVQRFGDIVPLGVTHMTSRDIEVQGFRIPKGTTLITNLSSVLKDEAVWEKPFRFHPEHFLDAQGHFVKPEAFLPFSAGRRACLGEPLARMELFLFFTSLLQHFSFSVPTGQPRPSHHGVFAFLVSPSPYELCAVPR

Turning to `CNNCc1ccc(C(=O)NC(C)C)cc1`, in assay [1], the activation was 9.99%.

For `Cc1cccc(N(C)C(=S)Oc2ccc3ccccc3c2)c1`, in assay [2], the molecule was classed as inactive. Further, the Potency result in assay [3] and in assay [4] was “inactive” each time.

With `CN(C)CCc1c[nH]c2ccc(CS(=O)(=O)N3CCCC3)cc12`, the call in assay [5] was inactive. In addition, the Potency result in assay [3] and in assay [4] was “inactive” in each case.

As for `Nc1nc(N)c2nc(CNc3ccc(C(=O)NC(CCC(=O)O)C(=O)O)cc3)cnc2n1` (centres undefined), in assay [5], the call was inactive. For the same molecule, the Potency result in assay [3] and in assay [4] was “inactive” each time.

As for `CC(=O)CC(c1ccccc1)c1c(O)c2ccccc2oc1=O` (centres undefined), the call in assay [5] was inactive. The Potency result in assay [3] and in assay [4] was “inactive” each time.

Consider `CC1=CC(=O)c2ccccc2C1=O`, for which, in assay [2], the molecule was classed as inactive. In addition, the Potency is 7.94 µM (active) in assay [6] and 2.51 µM (active) in assay [7]. The Potency entry in assay [3] and in assay [4] was “inactive” each time.

Regarding `O=C(O)c1cccnc1`, in assay [5], the result was inactive. Besides, the Potency entry in assay [3] and in assay [4] was “inactive” in each case.

On to `NCCCC(O)(P(=O)(O)O)P(=O)(O)O`, for which the Potency result in assay [3] and in assay [4] was “inactive” throughout.

`COC(=O)Nc1nc2ccc(Sc3ccccc3)cc2[nH]1`: in assay [5], the molecule was classed as inactive. The Potency entry in assay [3] and in assay [4] was “inactive” each time.

On to `CN(Cc1cc(Br)cc(Br)c1N)C1CCCCC1`, for which the Potency result in assay [3] and in assay [4] was “inactive” in each case.

With `COc1ccc(C(=O)CC(=O)c2ccc(C(C)(C)C)cc2)cc1`, in assay [5], the molecule was called inactive. Moreover, the Potency result in assay [3] and in assay [4] was “inactive” in each case.

For the molecule `COc1c(N2CCNC(C)C2)c(F)cc2c(=O)c(C(=O)O)cn(C3CC3)c12` (centres undefined), in assay [5], the outcome was inactive. Further, the Potency result in assay [3] and in assay [4] was “inactive” each time.

Turning to `S=P(N1CC1)(N1CC1)N1CC1`, the Potency entry in assay [4] was “inactive”.

`CCCOc1ccc(C(=O)OCCN(CC)CC)cc1N`: the Potency result in assay [7] is “inactive”.

`CCCCS(=N)(=O)CCC(N)C(=O)O` (centres undefined): in assay [2], the outcome was inactive. In addition, the Potency entry in assay [3] and in assay [4] was “inactive” throughout.

Regarding `CNS(=O)(=O)Cc1ccc2[nH]cc(CCN(C)C)c2c1`, the call in assay [5] was inactive. For the same molecule, the Potency entry in assay [3] and in assay [4] was “inactive” each time.

For the molecule `Oc1c(Cl)cc(Cl)c2cccnc12`, the Potency entry in assay [3] and in assay [4] was “inactive” throughout.

As to `NC(=O)N1c2ccccc2CC(=O)c2ccccc21`, the Potency result in assay [3] and in assay [4] was “inactive” throughout.

In the case of `CCCc1cc(C(N)=S)ccn1`, the Potency result in assay [3] and in assay [4] was “inactive” each time.

With `CC(C)(Sc1cc(C(C)(C)C)c(O)c(C(C)(C)C)c1)Sc1cc(C(C)(C)C)c(O)c(C(C)(C)C)c1`, the Potency entry in assay [3] and in assay [4] was “inactive” in each case.

Consider `C1CCC(C(CC2CCCCN2)C2CCCCC2)CC1` (centres undefined), for which the molecule was classed as inactive in assay [2]. In addition, the Potency entry in assay [3] and in assay [4] was “inactive” each time.

On to `COc1cc(NS(=O)(=O)c2ccc(N)cc2)nc(OC)n1`, for which the Potency result in assay [3] and in assay [4] was “inactive” each time.

For `CCn1cc(C(=O)O)c(=O)c2cc(F)c(N3CCNCC3)cc21`, the Potency entry in assay [3] and in assay [4] was “inactive” in each case.

With `CN1CCCC(n2nc(Cc3ccc(Cl)cc3)c3ccccc3c2=O)CC1` (centres undefined), the Potency entry in assay [3] and in assay [4] was “inactive” throughout.

For `OC(Cn1cncn1)(Cn1cncn1)c1ccc(F)cc1F`, the Potency entry in assay [3] and in assay [4] was “inactive” throughout.

Consider `Nc1ccc(S(=O)(=O)Nc2ccccn2)cc1`, for which, in assay [5], the outcome was inactive. The Potency result in assay [3] and in assay [4] was “inactive” each time.

On to `Cc1cccc(Nc2ccncc2S(=O)(=O)NC(=O)NC(C)C)c1`, for which, in assay [2], the call was inactive. For the same molecule, the Potency entry in assay [3] and in assay [4] was “inactive” each time.

With `COC(=O)Nc1nc2ccc(S(=O)c3ccccc3)cc2[nH]1` (centres undefined), the Potency result in assay [3] and in assay [4] was “inactive” throughout.

Values taken from PubChem BioAssay (NCATS).
